Source: PubChem BioAssay (NCI)
About 83,000 compounds went through this panel and 20% of them were active in at least one assay; those are over-represented in the sample as a whole.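 Method: cells in 96-well plates; compound added at one concentration; 48 h incubation; percent growth measured; values under 10 scored active.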 A number with no mark means an inactive call. Calls of active or inactive are those of the source.

test system: MDA-MB-468 breast; assay: NCI-60 one-dose screen, 48 h (100 = growth as untreated, 0 = no growth, -100 = all killed); settings: 10 µM unless noted

| SMILES | growth |
| --- | --- |
| Cc1cc(C)c2c(c1)N(C)c1ncnc(-n3c(C)nc4cc(C)ccc43)c1CC2C (centres undefined) | 3.92% (active) |
| CCCCCCCOc1cccc(/C=C2\N=C3SCCCN3C2=O)c1 | 89.2% |
| COC1CC(OC(=O)c2ccc([N+](=O)[O-])cc2)C(COC(=O)c2ccc([N+](=O)[O-])cc2)O1 (centres undefined) | 93.6% |
| COC(=O)CCC/C=C\C[C@H]1C=CC(=O)/C1=C/C[C@@H](O)C/C=C\CC(F)(F)F | -6.29% (active) |
